{"source": "the OligoGym collection"}
{"biological_target": "RAD54L", "assay": "pooled miR-30 sensor sort-seq; sequence = guide strand", "conditions": "shRNA"}
{"sequence": "TTGACCATCTCGCCAGACCCGG", "sensor-assay potency score (higher = more potent)": -1.03}
{"sequence": "TTCTTGATGATTTTCTCCCAGA", "sensor-assay potency score (higher = more potent)": -0.985}
{"sequence": "TTACAAAGCTTCTTTAGCGAGG", "sensor-assay potency score (higher = more potent)": -0.517}
{"sequence": "TTCATGCTGACTGCTGTCCAGA", "sensor-assay potency score (higher = more potent)": -1.19}
{"sequence": "TAGATATAGCAAGTCTTCTTTT", "sensor-assay potency score (higher = more potent)": -1.02}
{"sequence": "TTAACAAAATGTACCAAGCTGA", "sensor-assay potency score (higher = more potent)": -0.415}
{"sequence": "TTGTCTCAGAAACCTCTTGTAT", "sensor-assay potency score (higher = more potent)": -1.26}
{"sequence": "TTGATTGGTTAGCTGACTCAAA", "sensor-assay potency score (higher = more potent)": -0.506}
{"sequence": "TTCTTTTGACCATCTCGCCAGA", "sensor-assay potency score (higher = more potent)": -0.96}
{"sequence": "TCTTGTATAACTCAGTCTGAAG", "sensor-assay potency score (higher = more potent)": -1.48}
{"sequence": "TTGCACTCTGGACTCTGGCGTA", "sensor-assay potency score (higher = more potent)": -0.761}
{"sequence": "TTCTTAATGGACATCGTGCCAT", "sensor-assay potency score (higher = more potent)": -0.43}
{"biological_target": "RAD9A", "assay": "pooled miR-30 sensor sort-seq; sequence = guide strand", "conditions": "shRNA"}
{"sequence": "TTTTTCCACCGTCTTCTCCAGC", "sensor-assay potency score (higher = more potent)": -1.2}
{"sequence": "TTCATCAGGATCTTACAGCGCA", "sensor-assay potency score (higher = more potent)": 0.0418}
{"sequence": "TGAATCAATAGCAGCGTCCAGT", "sensor-assay potency score (higher = more potent)": -0.732}
{"sequence": "TACAGTGACAGCCAGCTGGGGC", "sensor-assay potency score (higher = more potent)": -0.774}
{"sequence": "TTAATGAATCAATAGCAGCGTC", "sensor-assay potency score (higher = more potent)": -0.585}
{"sequence": "TTCCTTAGGAAGGTGAGCCTGA", "sensor-assay potency score (higher = more potent)": 0.111}
{"sequence": "TGTGCTGTGAGCCTGGAGCTGA", "sensor-assay potency score (higher = more potent)": -0.559}
{"sequence": "TCAAGTTTGCTGACTCTGCAAA", "sensor-assay potency score (higher = more potent)": -0.678}
{"sequence": "TTTACAGTGACAGCCAGCTGGG", "sensor-assay potency score (higher = more potent)": -1.03}
{"sequence": "TCACATCTAAGACACTGCCTGG", "sensor-assay potency score (higher = more potent)": -0.534}
